BH1578 lux ind: quorum light induction in luxS cqsA deficient V. cholerae; V. cholerae BH1578 lux reporter, luminescence, 6 h; activation, % at 18.7 µM; 350,000 compounds, 0.16% hits; AID 588436; in the data active means activation mostly above about 9.7%, no sharp cut-off
Mtb FBA inh: inhibits M. tuberculosis FBA enzyme; P9WQA3; 360,000 compounds, 2.3% hits; AID 588726; purified M. tuberculosis FBA, fluorescence read-out; inhibition, % at 1 µM; in the data active means inhibition above about 27%;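 further: 0% = vehicle and 100% = reference inhibitor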
Target sequence (P9WQA3 whole entry, looked up): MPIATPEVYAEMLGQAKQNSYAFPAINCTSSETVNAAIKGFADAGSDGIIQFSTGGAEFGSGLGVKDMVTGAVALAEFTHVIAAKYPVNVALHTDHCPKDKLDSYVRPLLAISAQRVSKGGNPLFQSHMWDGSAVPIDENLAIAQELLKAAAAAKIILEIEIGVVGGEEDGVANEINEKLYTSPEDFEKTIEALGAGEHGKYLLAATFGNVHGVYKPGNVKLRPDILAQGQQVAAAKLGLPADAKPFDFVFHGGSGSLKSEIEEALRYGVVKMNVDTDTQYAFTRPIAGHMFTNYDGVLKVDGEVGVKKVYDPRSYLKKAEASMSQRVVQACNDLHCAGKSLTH
Mtb UGM inh: Mtb UDP-galactopyranose mutase inhibition | 320,000 compounds, 0.06% hits | inhibition, % at 10 µM | purified UGM, fluorescence polarization probe displacement; in the data active means inhibition above about 10%, passing the limit was not always enough
GDH-TPI inh: GDH-TPI coupled enzyme inhibition counter-screen. GDH-TPI coupled enzyme counterscreen, NADH absorbance. inhibition, % at 4.8 µM. 360,000 compounds, 1.2% hits. AID 588335; in the data active means inhibition above about 30%;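 further: 0% = DMSO wells and 100% = wells lacking the enzyme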
RecA intein inh: Mtb RecA intein splicing inhibition. P9WHJ3. cell-free RecA intein splicing, fluorescence. inhibition, % (no concentration beside the values). 290,000 compounds, 0.75% hits. AID 2221; in the data active means inhibition above about 30%;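 further: 0% = vehicle wells and 100% = reference inhibitor control wells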
Rv3671c protease: Rv3671c (M. tuberculosis) protease inhibition; AID 2606; 320,000 compounds, 0.048% hits; inhibition, % at 5.96 µM; P9WHR9; in the data active means inhibition above about 38%;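 further: extracellular domain of Rv3671c used as enzyme; 0% = enzyme with DMSO and 100% = no enzyme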
* marks the source's active call; other numbers are inactive results; i = inactive; nt = no result shown; + = active, no number. Sampled rows, rich in hits. Any-hit rate of the full collection: about 4.1%.

SMILES | BH1578 lux ind | Mtb FBA inh | Mtb UGM inh | GDH-TPI inh | RecA intein inh | Rv3671c protease
CC(=O)Nc1ccc(NC(=O)CS(=O)(=O)c2cn(CC(=O)N3CCCC3)c3ccccc23)cc1 | 1 | 5 | 0 | -3 | 4 | -8
CCOc1cc(/C=N/n2cnnc2)ccc1OCC(=O)Nc1ccccc1OC | i | 2 | -2 | 10 | 1 | -3
CCCS(=O)(=O)NC(=O)C1(C)CCN(C(=O)c2cc(C(C)(C)C)nn2C)C1 (centres undefined) | 1 | 3 | nt | 12 | nt | nt
CCOc1ccc(/C=C2\N=C(c3cccs3)OC2=O)cc1OC | nt | nt | 38* | nt | -2 | 14
COC1=CC2(O)CCCC2=CC1=O (centres undefined) | i | 150* | -2 | 0 | 3 | 1
CCN1CCCC1CNC(=O)c1ccc2c(c1)NC(=O)/C(=C\c1ccc(OC)c(OC)c1)S2 (centres undefined) | 0 | -1 | 1 | 31* | -1 | -12
CCN(CC(=O)Nc1ccc(OC)cc1)C(=O)c1ccc([N+](=O)[O-])cc1 | 0 | 1 | 1 | 1 | -1 | 5
O=C(CCC(=O)N1CCN(c2ccccn2)CC1)c1ccc(Cl)s1 | 1 | -2 | -1 | 11 | nt | -1
CCN1CCN(CC(O)COc2ccc(C)c(C)c2)CC1 (centres undefined) | i | 0 | 0 | 4 | -3 | 5
O=C(O)C1CCCC[C@H]1C(=O)Nc1ncc([N+](=O)[O-])s1 (some centres undefined) | i | -1 | 2 | 31* | nt | -1
COP(=O)(OC)c1nc(-c2cccc3ccccc23)oc1NCCc1ccccc1 | 0 | + | 1 | 14 | -4 | -2
CCN1CCN(c2oc(/C=C/c3ccccc3)nc2C#N)CC1 | 0 | 192* | 1 | 48* | -10 | 2
COC(=O)c1ccc2c(=O)n(CCN3CCOCC3)c(SCC(=O)Nc3ccccc3Cl)nc2c1 | 0 | 2 | 0 | -6 | 0 | 0
COc1ccc(-c2c(C#Cc3ccsc3)c3cc(-c4ccc(C(N)=O)cc4)ccc3n2C)cc1 | 3 | 3 | 3 | 12 | nt | -9
CC(C)CNC(=O)C1(C)CCCN1Cc1ccccc1OC(F)F (centres undefined) | i | -1 | nt | 6 | nt | nt
O=C(CN1CCCCC1)NC(=O)NC1CCCCC1 | -3 | -5 | 1 | 3 | nt | -4
Cc1cc(C)cc(OCC(=O)OCC(=O)N(CC(C)C)c2c(N)n(Cc3ccccc3)c(=O)[nH]c2=O)c1 | 3 | -3 | -1 | -6 | 1 | -7
COc1ccc(CCN(C)C(=O)CSc2nnc(C3CC3)n2N)cc1OC | -1 | 1 | 2 | 7 | -2 | -3
O=C(CN1C(=O)S/C(=C\c2ccc(C(=O)O)cc2)C1=O)Nc1ccccc1 | i | 0 | 6 | 35* | 0 | 6
Cc1ccccc1-c1cc2nc(NCCN3CCCC3)n(C)c(=O)c2s1 | 0 | -2 | nt | 9 | nt | nt
CN(C)CCOc1ccc2c(c1)C(=O)C(=Cc1ncc([N+](=O)[O-])n1C)C2 | i | 3 | nt | 32* | nt | nt
O=C(Nc1cccc(C(=O)N2CCCc3ccccc32)c1)c1ccccc1 | i | -2 | 0 | 0 | 4 | -9
COc1ccc(OCc2nnc(SCC(=O)Nc3ccc(C)cc3)o2)cc1 | 0 | 2 | 4 | 5 | nt | 5
Cc1ccc(NC(=Nc2ccc(Br)cc2)N2CCOCC2)cc1C | i | -1 | 0 | 8 | 2 | -8
CCOC(=O)COc1ccc2cc(C(=O)OCC)c(=O)oc2c1 | i | 184* | 0 | 38* | nt | 0
SMILES | BH1578 lux ind | Mtb FBA inh | Mtb UGM inh | GDH-TPI inh | RecA intein inh | Rv3671c protease
CN(C)C(=O)c1ccc(NC(=O)c2ccc(-c3ccc(Cl)cc3)o2)cc1 | i | -2 | -1 | 14 | nt | -18
O=C(NNC(=O)c1ccc2ccccc2c1)Nc1ccc(F)cc1 | i | -2 | 3 | 2 | 0 | -9
C/C(=N\NC(=O)c1ccccc1)c1ccc2c(c1)OCO2 | 7 | 1 | 2 | -6 | -2 | 2
COc1ccc(S(=O)(=O)NNC(=O)C2COc3ccccc3O2)cc1[N+](=O)[O-] (centres undefined) | 3 | 0 | 1 | 1 | nt | 4
Cn1c(NNC(=O)/C=C/c2ccc3c(c2)OCO3)cc(=O)n(C)c1=O | 0 | 10 | 0 | 39* | nt | -24
CCn1c(C)c(Br)c(=O)c(C(=O)OC)c1-c1ccc(Cl)cc1 | -7 | 3 | 4 | 6 | -3 | -2
COc1ccccc1-c1c(C)oc2c(CN3CCN(C)CC3)c(O)ccc2c1=O | i | 143* | 3 | 21 | -2 | 15
CC(=O)Oc1ccc(-n2c(=O)c3ccccc3c3ccccc3c2=O)cc1 | -2 | 6 | 0 | -2 | 3 | -6
NC(=O)c1cccc(-c2cccc3nccn23)c1 | 0 | 2 | nt | 2 | nt | nt
Cc1ccc(NC(=O)CN2C(=O)C(=O)N(C3CCCC3)C2=O)cc1Cl | i | 1 | 0 | -1 | nt | -6
CCC(=O)N1CCC1(C)C(=O)Nc1cc(OC)ccc1OC (centres undefined) | 5 | -2 | nt | -2 | nt | nt
Oc1ccc(O)c(C=NNC(=S)NC2CC3CC2C2C=CCC32)c1 (centres undefined) | i | 2 | nt | 31* | nt | nt
N#Cc1c(NC(=O)CSc2nnc(-c3ccccc3)o2)sc2c1CCCC2 | 0 | 1 | -1 | 31* | 0 | -7
Cc1ccccc1N1CCN(S(=O)(=O)c2nnc(NC(=O)c3ccco3)s2)CC1 | 0 | 2 | -1 | 35* | 3 | -7
COc1cccc(/C=C2/SC(=O)N(CC(=O)N3CCc4ccccc4C3)C2=O)c1OCC(=O)O | 4 | -2 | 5 | 32* | 7 | -6
COC(=O)C1(C)Cc2cc(OC(C)=O)c(OC(C)=O)cc2N1 (centres undefined) | nt | nt | -1 | nt | 61* | 2
O=C(N/N=C/C=C/c1ccccc1)c1ccc(Br)cc1 | i | 0 | 2 | 27 | -2 | 0
CCC1(CC)SC(N)=NC1=O | 5 | 0 | nt | 7 | nt | nt
CC1CN(Cc2cc(=O)oc3cc(O)ccc23)CC(C)O1 (centres undefined) | 0 | 161* | 0 | 7 | -89 | 0
O=C(CC1C(=O)NCCN1Cc1ccccc1)NC1CCCCC1 (centres undefined) | 0 | 0 | nt | -8 | nt | nt
COC(=O)c1ccc(COc2ccc(/C=C(\C#N)c3nc4ccccc4[nH]3)cc2OC)o1 | 0 | 6 | 0 | 32* | -4 | -5
Cc1ccc2cc(C3C(C#N)=C(N)Oc4c3ccc3cccnc43)c(=O)[nH]c2c1 (centres undefined) | 0 | 4 | -2 | 35* | -1 | 9
CC(NC(=O)OC(C)(C)C)C(=O)Oc1cc2oc(=O)cc(-c3ccccc3)c2cc1Cl (centres undefined) | -5 | 43* | 0 | 20 | -70 | -3
COc1ccc2cc(C=O)n(C)c2c1 | -5 | 2 | 0 | 45* | nt | -6

Screening results: PubChem BioAssay, several laboratories
